Screens from PubChem.
GBA mod: human lysosomal glucosylceramidase modulation; 1.1% of 48,000 active; Potency, µM; purified enzyme, resorufin glucoside fluorescence (screen aimed at inhibitors), 20 min; in the data active = potency below about 15 µM; inconclusive = mostly about 16 µM to 33 µM;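 note: the screen sought inhibitors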
Target sequence (P04062 whole entry, looked up): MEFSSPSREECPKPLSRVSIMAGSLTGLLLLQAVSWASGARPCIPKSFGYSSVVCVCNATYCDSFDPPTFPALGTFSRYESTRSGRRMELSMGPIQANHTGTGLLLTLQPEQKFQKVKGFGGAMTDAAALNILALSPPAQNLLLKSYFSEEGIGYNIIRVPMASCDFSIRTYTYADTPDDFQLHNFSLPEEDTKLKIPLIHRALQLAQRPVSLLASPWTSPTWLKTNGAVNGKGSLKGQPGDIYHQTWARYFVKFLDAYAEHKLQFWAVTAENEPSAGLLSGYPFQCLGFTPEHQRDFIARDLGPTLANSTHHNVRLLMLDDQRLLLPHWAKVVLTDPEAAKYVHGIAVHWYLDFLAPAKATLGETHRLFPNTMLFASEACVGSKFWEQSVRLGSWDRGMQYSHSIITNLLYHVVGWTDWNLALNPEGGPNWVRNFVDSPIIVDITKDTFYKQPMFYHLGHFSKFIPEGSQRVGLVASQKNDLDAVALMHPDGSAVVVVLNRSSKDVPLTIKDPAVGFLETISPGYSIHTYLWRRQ
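Wild-type enzyme at 0.2 nM final in 50mM citric acid/KH2PO4, 10mM sodium taurocholate, 0.01% tween-20, pH 5.9, with resorufin beta-D-glucopyranoside at 30 uM final. Compounds titrated, 20 min at RT, red fluorescence read; AC50 from titration.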
Bst PK mod: alters activity of Bacillus stearothermophilus pyruvate kinase. purified pyruvate kinase, luminescence ATP production; ribose 5-phosphate activator present at AC10. Potency, µM. 1.2% of 51,000 active. AID 361; in the data active = potency below about 11 µM; inconclusive = mostly about 12 µM to 25 µM;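 the screen sought inhibitors and activators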
Numbers stand for hits; . = inactive; ? = inconclusive; / = no result given. This is a sample that favours compounds with a hit; in the whole collection about 2.3% have one here.

SMILES | GBA mod | Bst PK mod
Cc1cc2ccccc2c(=O)n1CC(=O)Nc1ccc2c(c1)OCO2 | . | .
COc1ccc(C(=O)Cn2nnc(-c3ccccc3-n3cnnn3)n2)cc1 | . | 4.2
CCN(CCCNC(=O)C1CCN(S(=O)(=O)c2cnc[nH]2)CC1)c1cccc(C)c1 | . | .
COc1cccc(-c2nnc3sc(C4CCCCC4)nn23)c1 | / | .
CCCCc1ccc(-c2ccc(C)cc2O)nc1 | . | 9.8
O=C(CN1C(=O)c2cccc3cccc1c23)NCC1CCCO1 (stereo not given) | . | ?
COC(=O)[C@H](C)NC(=O)Nc1cc(OC)ccc1OC | . | .
COC(=O)CSc1nnc(CNC(=O)c2ccco2)n1-c1ccc(F)cc1 | . | .
CCOC(=O)c1oc2ccccc2c1NC(=O)c1cccc(OC)c1OC | . | .
CC(C(=O)NCc1ccc2c(c1)OCO2)N1c2cccc3cccc(c23)S1(=O)=O (stereo not given) | . | 0.94
CC(=O)Nc1ccc(N2CCN(C(C)=O)CC2)cc1 | . | .
Cc1ccc2cc(C(c3nnnn3CC3CCCO3)N3CCCC4(CCCCC4)C3)c(=O)[nH]c2c1 (stereo not given) | 10 | .
O=C(CN1C(=O)c2cccc3cccc1c23)NCc1ccc2c(c1)OCO2 | . | 2.8
Cn1c(=O)n(CCN2CCOCC2)c(=O)c2c1nc1n2CCN1c1ccccc1 | . | .
CCCCc1ccc(CC(=O)O)cc1 | . | .
FC(F)Sc1nnc(-c2cccs2)n1-c1ccccc1 | . | .
O=C(CCCN1C(=O)c2ccccc2C1=O)Nc1ccc(S(=O)(=O)N2CCOCC2)cc1 | . | .
Cc1ccc(N(C(C)C(=O)N2CCCCC2)S(C)(=O)=O)cc1C (stereo not given) | . | .
CCSc1nnc(NC(=O)c2cc(C)oc2C)s1 | 11 | .
Cc1ccc(CNc2ccc(O)cc2)cc1 | . | .
CC(C)C(=O)Nc1cccc(C(=O)NCc2ccc3c(c2)OCO3)c1 | . | .
COc1cccc(C(=O)Nc2cnc(NC(=O)c3ccco3)cc2C)c1 | . | .
O=C(NCc1ccc2c(c1)OCO2)c1c(F)c(F)c(F)c(F)c1F | . | 7.7
Cc1ccc(NC(=O)NC2=N/C(=C(/C#N)C(=O)N3CCCC3)c3ccccc32)cc1 | 9 | ?
Cc1ccc(C2C3CSCC=C3C(C#N)=C(N)C2(C#N)C#N)cc1 (stereo not given) | 12 | .
SMILES | GBA mod | Bst PK mod
CCSc1nnc(NC(=O)c2ccc(C)o2)s1 | . | .
Cc1ccc(NC(=O)C2CC=CCC2C(=O)N2CCCCC2)cc1 (stereo not given) | . | .
CCc1ccc(CNc2ccc(N3CCN(C(C)=O)CC3)cc2)cc1 | 12 | .
c1cncc(-c2nc3c4ccccc4nc(N4CCC(N5CCCCC5)CC4)n3n2)c1 | / | .
CC(=O)N1CCN(c2ccc(NCc3ccc(C)cc3)cc2)CC1 | 12 | .
CCOC(=O)N1CCC(NC(=O)c2cc(C(=O)Nc3ccc(OC)c(OC)c3)ccc2CO)CC1 | . | .
CC(=O)OC(C(=O)NCc1ccco1)c1ccncc1 (stereo not given) | . | .
CCOC(=O)C1(CCSC)NC(c2ccco2)C2C(=O)N(C)C(=O)C21 (stereo not given) | . | .
COc1cccc(C(=O)Nc2ccc(NC(=O)C(C)(C)C)cn2)c1 | . | 3.7
COc1cccc(-c2nnc(SCC(=O)OC(C)C)n2Cc2ccco2)c1 | . | .
O=c1nc2n(c3ccccc13)Cc1ccccc1-2 | . | .
CCOC(=O)C1CCCN(C(=O)CSc2nccn2C)C1 (stereo not given) | . | .
c1csc(-c2nnc3ccccn23)c1 | . | 7
Cc1oc(-c2ccccc2F)nc1CSCC(=O)NCc1ccc2c(c1)OCO2 | . | .
CC(C)c1nc(-c2c(N)n(C)c(=O)n(C)c2=O)sc1C(=O)C(C)(C)C | . | .
CCOC(=O)c1ccc(CSc2nnc(N)s2)cc1 | . | .
O=C(Nc1ccc2c(c1)OCO2)c1c(F)c(F)c(F)c(F)c1F | . | .
COc1cc(-c2nnc3sc(C4CCCCC4)nn23)cc(OC)c1OC | 7 | .
O=c1c2cc3c(cc2[nH]c(=S)n1Cc1ccco1)OCO3 | . | .
CCc1ccc(CNC(=O)CN2C(=O)COc3ccccc32)cc1 | . | .
Cc1cccc2cc(C(c3nnnn3CC3CCCO3)N3CCCC4(CCCCC4)C3)c(=O)[nH]c12 (stereo not given) | . | .
O=c1cc(-c2ccccc2)nc2n1Cc1ccccc1-2 | . | 0.88
O=C(CN1C(=O)c2cccc3cccc1c23)Nc1ccc(S(=O)(=O)N2CCOCC2)cc1 | . | 10
COC(=O)c1sccc1NC(=O)c1cc(C)on1 | . | .
CCOC(=O)C(C)(C)C(=O)C(C)(C)C(O)c1ccccn1 (stereo not given) | . | .
O=C(CN1C(=O)c2cccc3cccc1c23)Nc1ccc2c(c1)OCO2 | . | 1.9
CC(C)N1CC=C2C(C#N)=C(N)C(C#N)(C#N)C(c3ccccc3)C2C1 (stereo not given) | / | .
COC(=O)c1sccc1NC(=O)c1c(C)noc1C | 12 | .
